DT40 TDP1 CPT – DT40-hTDP1 cell growth loss with CPT; AID 686979; actives 12% (n = 420,000); Potency, µM (top dose mostly 46.2 µM), inactives show top-dose activity change, negative = growth inhibition, usual class: inhibitors; chicken DT40 Tdp1-/-;hTDP1 cells + 20 nM CPT, ATP luminescence, 48 h; further: potency means the concentration at half of the fitted maximal effect; nearly all actives have a fitted effect of over 55% in size
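Cell growth measured by CellTiter-Glo luminescence after a minimum 48 h, 37 C compound exposure with 20 nM CPT in Tdp1-knockout DT40 cells stably expressing hTDP1, seeded 400/well; qHTS titration format.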
HT1080-NT tox – kills 2HG-producing HT-1080-NT fibrosarcoma cells; Potency, µM (highest dose often 46.1 µM), without a hit: at the top dose activity, negative = less viability, actives largely listed as cytotoxic; actives 1.6% (n = 360,000); HT-1080-NT fibrosarcoma viability, CellTiter-Glo ATP luminescence, 48 h;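 further: NT is the 2HG producing partner of a matched IDH1 knockdown line; potency means the concentration at half of the fitted maximal effect; 0% = DMSO-treated cells and -100% = media-only wells without cells; nearly all actives have a fitted effect of over 55% in size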
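Compounds were tested in concentration-response format on HT-1080-NT cells for 48 hours at 37 degrees C. Cell viability came from CellTiter-Glo luminescence; curves were classified by r2, response magnitude and activity.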
HT1080 IDH1KD tx – toxicity to HT-1080 IDH1 knockdown cells (counter line); HT-1080 IDH1 knockdown viability, ATP luminescence, 48 h; Potency, µM (series often up to 46.1 µM), for the others: at the top dose activity, negative = toxicity, usual class: cytotoxic; actives 2% (n = 360,000); AID 686971;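 further: potency means the concentration at half of the fitted maximal effect; 0% = DMSO wells and -100% = cell-free medium wells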
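HT-1080-IDH1KD cells (IDH1 knocked down), 750/well in RPMI with 5% FBS, treated with compound 48 h at 37 degrees C. Viability by CellTiter-Glo luminescence, normalised to DMSO and no-cell wells; concentration-response curves classed.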
ELG1 DNA repair – blocks ELG1-dependent DNA repair in HEK293T cells; HEK293T ELG1-luciferase reporter, luminescence, 16 h; DNA damage induced by 5-fluorouridine; Potency, µM (titrated, usually from 46.1 µM), for the others: at the highest dose activity change, negative = inhibition, usual class: inhibitors; actives 2.3% (n = 330,000); further: potency means the concentration at half of the fitted maximal effect; nearly all actives have a fitted effect of over 55% in size
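DMSO vehicle served as the neutral condition. Each well held 2,000 cells given 5-fluorouridine plus compound; after 16 hr at 37 °C/5% CO2, ONE-Glo was added and luciferase measured 30 min later.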
TDP1 cell noCPT – qHTS for Inhibitors of human tyrosyl-DNA phosphodiesterase 1 (TDP1): qHTS in cells in absence of CPT | DT40 Tdp1-/- hTDP1 cells, no CPT, ATP luminescence, 48 h | Potency, µM (highest dose often 46.2 µM), for inactives: at the top dose activity change, negative = growth inhibition, usual class: inhibitors | actives 15% (n = 420,000) | AID 686978, 2013; further: potency means the concentration at half of the fitted maximal effect; nearly all actives have a fitted effect of over 55% in size
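Growth kinetics read by CellTiter-Glo luminescence after ≥48 hr at 37 °C. Cells: DT40 Tdp1-/- stably carrying human TDP1, 400 per well, compound exposure in the absence of CPT (DMSO vehicle).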
IL1B secr inh – inflammasome signaling inhibition, IL-1 beta readout; actives 4.7% (n = 360,000); THP-1 LPS/ATP IL-1B secretion, AlphaLISA, 16 h; stronger effect = lower value; activity change, % at 57.5 µM; in the data active means activity change below about -50%; inconclusive means mostly about -30% to -49%
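Secreted IL-1B measured by AlphaLISA bead assay after 16 h compound exposure of THP-1 cells; compounds (final up to 57.5 uM) added 1 h before LPS (250 ng/mL) and ATP (1.25 mM) stimulation; lower signal means less secretion.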
* hit, by the source's call; ? = inconclusive; nt = not tested or not shown. Compounds with a hit are over-represented: about 19% of the library has one in this group of screens. Unless noted, the call rests on the fitted dose curve; in most records, active means well fitted curve in the direction sought with a large enough effect; inconclusive means small, poorly fitted or top-dose-only effect, or another doubt; inactive means no such curve, though single readings can be large; an effect the other way counts as inactive or inconclusive. Unless noted, on the % scale 0 is the no-effect control and ±100 the full control effect.

SMILES	DT40 TDP1 CPT	HT1080-NT tox	HT1080 IDH1KD tx	ELG1 DNA repair	TDP1 cell noCPT	IL1B secr inh
CCOC(=O)CN(C(=O)CSc1nnc2c(n1)[nH]c1ccc(OC)cc12)c1ccc(F)cc1	20.6µM*	-18.9%	-7.5%	?	?	-58.8*
Cc1ccc(C)c(NC(=O)C(C)n2c(=O)cc(C(F)(F)F)c3c(C)nn(C)c32)c1 (stereo unspecified)	-19.8%	nt	nt	nt	2.2%	nt
O=C(Cc1cccs1)NNC(=S)NC(=O)c1ccc(F)c(F)c1	20.6µM*	-1.5%	13.2%	0.3%	?	29.8
Cc1ccc(-c2csc(N3CCN(c4cc5c(cc4Cl)nc(-c4ccncc4)n5CCN4CCCCC4)CC3)n2)cc1	?	?	-13.9%	-4.8%	?	-59.1*
CCc1ccc(CN(C)C(=O)C2CCC(=O)N(CC3CCCCC3)C2)cc1 (stereo unspecified)	23.1µM*	-4.8%	-9.4%	9.9%	?	-10.4
CCN(CC)S(=O)(=O)c1ccc2c(c1)N(CC(=O)N1CCN(c3ccc(Cl)cc3)CC1)C(=O)CO2	16.4µM*	nt	nt	nt	16.4µM*	nt
Oc1ccc(Cl)cc1CNc1cnc2ccccc2c1	?	-23.7%	?	-4.7%	29.1µM*	-10.5
O=C(c1nnsc1S(=O)c1ccc(Cl)cc1)N1CCOCC1 (stereo unspecified)	0.461µM*	13µM*	?	?	0.82µM*	-104.4*
CC(C)CN(C(=O)COC(=O)c1ccccc1NCc1ccco1)c1c(N)n(Cc2ccccc2)c(=O)[nH]c1=O	?	-0.1%	-1.3%	-5.5%	-24.4%	-12.5
O=C1CC(C(=O)N2CCN(c3ccccn3)CC2)CN1Cc1ccccc1Cl (stereo unspecified)	-2.2%	6.4%	6.2%	4.1%	-2.6%	-11.5
CC(=O)c1cc(-c2ccc(F)cc2)n(CCC(=O)Nc2nc3ccc(C)cc3s2)c1C	25.9µM*	nt	nt	nt	16.4µM*	nt
Cc1cc(C(=O)N2CCCC(N3CCN(c4cccc(C(F)(F)F)c4)CC3)C2)c(C)o1 (stereo unspecified)	16.4µM*	-27.3%	-13.8%	-12.5%	11.6µM*	?
Cc1ccnc(N2C(=O)CSC2c2ccc(Cl)cc2)c1 (stereo unspecified)	-26.1%	4.6%	11.9%	14.2%	?	-2.1
O=C(NCCc1c[nH]c2ccccc12)c1ccc2c(c1)OCO2	-5.0%	-16.9%	-7.2%	?	?	6.6
CCOc1cc(NC(=O)c2ccco2)c(OCC)cc1NC(=O)CCc1ccccc1OC	9.2µM*	-5.2%	-3.4%	20.6µM*	7.31µM*	-3.2
Cc1ccc(C)c(N(C)C(=O)C2CCN(S(=O)(=O)c3cccc4nsnc34)CC2)c1	16.4µM*	nt	nt	nt	13µM*	nt
COc1ccc(C2=CSC3=C(C(=O)c4cccc(S(=O)(=O)N(C)C)c4)CCN23)cc1	23.1µM*	0.6%	5.1%	-8.2%	16.4µM*	14.5
CCOC(=O)c1cc(-c2ccccc2)sc1NC(=O)CN1C(=O)c2ccccc2C1=O	-1.8%	-0.2%	-5.1%	nt	-6.3%	-28.4
NC1CCN(c2nc3c(cc2F)c(=O)c(C(=O)O)cn3-c2ccc(F)cc2F)C1 (stereo unspecified)	16.4µM*	?	-14.6%	nt	8.2µM*	-24.7
CSc1ccccc1NC(=O)CN(Cc1ccc(Cl)cc1)S(C)(=O)=O	-21.9%	-4.0%	1.0%	-23.7%	-22.8%	-63.4*
N#CC1=C(N)Oc2cc(O)c(C=Nc3ccccc3)cc2C1c1ccccc1 (stereo unspecified)	-17.9%	?	?	?	?	8.9
CC(=O)Nc1sc2c(c1C#N)CCC(C)C2 (stereo unspecified)	26.2%	-1.9%	-1.1%	?	?	5.0
Cn1nnnc1SCCNCc1ccccc1Cl	7.7%	nt	nt	nt	4.3%	nt
COc1cc(C2C3=C(CC(C)(C)CC3=O)NC3=C2C(=O)c2ccccc23)ccc1O (stereo unspecified)	-8.4%	-23.8%	-22.0%	-3.5%	-25.0%	5.1
COC(=O)c1ccc(/C=C2/SC(=S)N(CCC(=O)N3CCOCC3)C2=O)cc1	16.4µM*	1.4%	5.8%	7.7%	18.4µM*	-11.4
SMILES	DT40 TDP1 CPT	HT1080-NT tox	HT1080 IDH1KD tx	ELG1 DNA repair	TDP1 cell noCPT	IL1B secr inh
Brc1cccc(CNCCSc2nnnn2-c2ccccc2)c1	-27.1%	nt	nt	nt	-16.6%	nt
CCC1Nc2ncnc(N3CCc4ccccc4C3)c2N(Cc2ccc(Br)cc2)C1=O (stereo unspecified)	?	?	?	nt	?	-94.9*
CSc1ccc(CN2CCC(C)(Oc3ccccc3F)C2)cc1 (stereo unspecified)	?	-16.4%	-18.8%	nt	?	0.0
COc1nc(NCCc2ccc(OC)c(OC)c2)nc(OC)n1	-1.4%	6.0%	0.3%	nt	-5.6%	-16.9
O=C(Nc1nc2ccc(F)cc2s1)c1ccc([N+](=O)[O-])o1	6.51µM*	?	-26.8%	nt	7.31µM*	-100.7*
COc1cc(C(=O)OC(C)c2ccc(F)cc2)ccc1OCC(=O)N1CCOCC1 (stereo unspecified)	?	1.2%	-1.6%	-27.6%	23.1µM*	32.4
CCOC(=O)c1ccc(NC(=O)c2cc(=O)c3cc(CC)ccc3o2)cc1	-0.2%	nt	nt	nt	-15.1%	nt
Cc1cccn2c(=O)c(/C=C(\C#N)C(N)=O)c(N3CCN(c4ccccc4)CC3)nc12	?	-27.4%	?	?	6.51µM*	3.5
CN1CCN(C2=NC(=O)/C(=C/c3cn[nH]c3-c3ccccc3)S2)CC1	?	22.9%	14.4%	?	?	?
CC1CC(C)CN(CCCNC(=O)CN2C(=O)CSc3ccc(S(=O)(=O)N4CCCCC4)cc32)C1 (stereo unspecified)	?	-2.9%	1.4%	18.9%	-6.6%	-60.0*
Cc1ccc(NC(=O)c2cc(-c3cccs3)nc3ccccc23)c(C)c1	-28.4%	nt	nt	nt	?	nt
COc1ccc(-c2nc3cnc(OC)nc3n(CCc3ccccc3)c2=O)cc1	-10.6%	nt	nt	nt	6.6%	nt
